Measured values reported in PubChem BioAssay.
A number with no mark means an inactive call. Results filed as inconclusive are left out. Active and inactive are the calls of the source. Cut-off read from the data, not from the text of the source, unless noted: active = fluorescence slope change above about 50%; inconclusive = mostly about 31% to 49%; inactive = weaker than that.

Columns and labels:
[1] = molecular target: ATP-dependent translocase ABCB1 (Homo sapiens) (UniProt P08183); assay: P-glycoprotein substrate transport blockade – cell-based (AID 377); conditions: MDR1-expressing cells, fluorescent substrate accumulation slope; active compounds read high; concentration not given here
[2] = compounds altering circadian rhythm period length – cell-based, LOPAC library, luminescence reporter (AID 2774; call rule not given here;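 note: values are relative to mean of DMSO wells on each plate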); conditions: circadian reporter cells, at 7 µM, actives lie on both sides
[3] = test system: Hepatitis C virus NS3 helicase; assay: blockers of NS3h binding to ssDNA – biochemical, fluorescence polarization, LOPAC1280 library, primary screen (AID 687035; in the data active = inhibition above about 37%); conditions: Purified HCV NS3 helicase, Cy5-dT15 ssDNA binding fluorescence polarization; active compounds read high; concentration not given here
[4] = compounds altering Cy5-DNA-NS3h complex signal – biochemical, LOPAC1280, artefact control for HCV NS3 helicase inhibitor project (AID 687037; call rule not given here); conditions: Cy5-DNA-NS3h complex fluorescence interference counterscreen

Chain of ATP-dependent translocase ABCB1 (Homo sapiens) (P08183 whole entry, looked up): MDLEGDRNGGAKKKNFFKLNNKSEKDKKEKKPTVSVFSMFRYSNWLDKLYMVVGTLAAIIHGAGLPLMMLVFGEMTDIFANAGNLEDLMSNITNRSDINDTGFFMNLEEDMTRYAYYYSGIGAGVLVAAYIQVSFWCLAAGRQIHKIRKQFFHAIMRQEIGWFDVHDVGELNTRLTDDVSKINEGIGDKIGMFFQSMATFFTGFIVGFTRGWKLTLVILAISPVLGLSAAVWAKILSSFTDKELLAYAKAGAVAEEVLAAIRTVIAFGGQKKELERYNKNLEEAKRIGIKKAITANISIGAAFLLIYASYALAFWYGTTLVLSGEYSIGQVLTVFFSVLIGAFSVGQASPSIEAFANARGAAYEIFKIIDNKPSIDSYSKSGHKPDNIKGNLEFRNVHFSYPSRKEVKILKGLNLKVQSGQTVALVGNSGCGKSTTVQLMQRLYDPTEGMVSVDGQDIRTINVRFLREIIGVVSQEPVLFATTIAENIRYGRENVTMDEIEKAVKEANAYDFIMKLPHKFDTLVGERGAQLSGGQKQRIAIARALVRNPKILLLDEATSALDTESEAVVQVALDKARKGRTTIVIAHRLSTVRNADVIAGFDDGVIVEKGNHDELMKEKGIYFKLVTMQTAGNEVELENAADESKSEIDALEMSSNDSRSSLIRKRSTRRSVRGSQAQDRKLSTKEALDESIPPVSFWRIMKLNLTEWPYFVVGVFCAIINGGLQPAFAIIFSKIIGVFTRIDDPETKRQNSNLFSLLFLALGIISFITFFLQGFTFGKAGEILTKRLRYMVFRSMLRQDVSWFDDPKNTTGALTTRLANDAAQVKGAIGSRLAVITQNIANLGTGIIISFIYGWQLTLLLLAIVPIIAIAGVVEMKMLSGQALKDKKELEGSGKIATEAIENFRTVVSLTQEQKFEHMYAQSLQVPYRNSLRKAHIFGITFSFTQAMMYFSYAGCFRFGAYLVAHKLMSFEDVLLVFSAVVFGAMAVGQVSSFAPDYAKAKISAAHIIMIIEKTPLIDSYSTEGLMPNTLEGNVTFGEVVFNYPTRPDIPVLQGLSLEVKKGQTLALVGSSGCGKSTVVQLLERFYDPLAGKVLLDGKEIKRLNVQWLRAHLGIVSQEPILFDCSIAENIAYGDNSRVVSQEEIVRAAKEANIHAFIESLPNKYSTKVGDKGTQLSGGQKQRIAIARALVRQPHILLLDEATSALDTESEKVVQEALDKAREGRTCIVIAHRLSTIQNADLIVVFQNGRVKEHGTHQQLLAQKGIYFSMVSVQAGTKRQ

In the case of `CN1[C@@H](C[C@H](O)c2ccccc2)CCC[C@H]1CC(=O)c1ccccc1`, the fluorescence slope change [1] is reported as 26.3%.
Work on `CC(C)NC[C@@H](O)c1ccc(O)c(O)c1` yielded a period change [2] of -0.08 h, an inhibition [3] of -5% and a fluorescence ratio (interference) [4] of 0.9.
Molecule `O=C1OC(CN2CCOCC2)CN1N=Cc1ccc([N+](=O)[O-])o1` (stereo unspecified) has a fluorescence slope change [1] of 11.7%.
`c1ccc(CNc2ncnc3nc[nH]c23)cc1` gave a fluorescence slope change [1] of 11.7%.
With `O=C1OC(C(O)CO)C(O)=C1O` (stereo unspecified) the fluorescence slope change [1] was 10.1%.
For `Nc1nc(=S)c2ncn([C@@H]3O[C@H](CO)[C@@H](O)[C@H]3O)c2[nH]1`, the fluorescence slope change [1] was 59.6% (active).
With `CNc1ncnc2c1ncn2[C@@H]1O[C@H](CO)[C@@H](O)[C@H]1O` the fluorescence slope change [1] was 64.6% (active).
In the case of `CCCCC[C@H](O)/C=C/[C@@H]1[C@@H](C/C=C\CCCC(=O)O)[C@@H](O)C[C@H]1O` (tested in a mixture with another compound), the fluorescence slope change [1] is reported as 101% (active).
For `CNCCC=C1c2ccccc2C=Cc2ccccc21`, the fluorescence slope change [1] was 58% (active).
